Source: PubChem BioAssay (several laboratories)
PAX8 reporter: lowers PAX8-driven luciferase in RMG-I cells. RMG-I TPO-luciferase reporter, SteadyGlo, 24 h. inhibition, % at 12.6 µM. 1.2% of 360,000 active. AID 652154;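 active means mean replicate inhibition at least 60% with every replicate also reaching 60%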;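 further: luciferase light reporting Pax8 driven TPO promoter activity; plate controls were median of neutral control wells for no effect and mitoxantrone controls for full effect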
EWS-Fli block: blocks EWS/Fli oncoprotein-driven transcription. A673 NR0B1-luciferase reporter, viability-normalised. 0.67% of 350,000 active. inhibition, % at 12.6 µM;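 active means mean inhibition of at least 50% after viability correction, with every replicate also passing that limit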;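 further: firefly luciferase signal divided by Alamar Blue viability fluorescence both relative to DMSO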
Env fusion inh: blocks HIV Env-driven cell-cell fusion; 1.1% of 360,000 active; HeLa-JRFL Env/CEM21 cell fusion, luciferase; AID 651610; inhibition, % at 12.3 µM;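 active means mean replicate inhibition score of at least 50 and every replicate individually at or above 50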;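 further: 0% = plate neutral controls and 100% = maraviroc near 300 nM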
GAA850 FXN act: frataxin GAA850 promoter activation | HEK293 lucGAA850 FXN promoter luciferase reporter, 24 h; percent of 10 µM SAHA response | 0.56% of 360,000 active | activation, % at 6 µM;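 active means activation above the average of all compounds screened plus 3 SD, cutoff fixed separately per campaign, cut at about 7.5% in these data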;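 further: 0% = DMSO wells and 100% = 10 µM SAHA wells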
F508del corr: correctors of CFTR F508del function in bronchial epithelial cells | activity (quench increase), % at 7.58 µM | CFBE cells, YFP halide quenching; stimulated with forskolin plus potentiator P3; % fluorescence drop versus neutral controls | 0.36% of 350,000 active;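 active means mean added fluorescence quench of at least 8% versus neutral control, with both replicates also reaching 8%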;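 further: cells transiently co-express mutant CFTR-F508del with the halide-sensitive YFP; corrector assay measuring rescue of mutant channel to the surface after 24 h compound exposure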
The depositor's hits bear a star; i = inactive; . = no result given; [ ] = remark or other dose. In the library only some 2.5% were active in any assay of this set; here they are far more common.

SMILES | PAX8 reporter | EWS-Fli block | Env fusion inh | GAA850 FXN act | F508del corr
COc1ccc(/C=C2/SC(=S)N(CCCC(=O)Nc3cccc(O)c3)C2=O)cc1 | 77.1* | -3.2 | 1.8 | -10.2 | -2.7
CN1c2ccc(-c3ccccc3)cc2[C@@H]2[C@@H](CCN2C(=O)c2ccc3c(c2)OCO3)[C@@H]1CO | 13.2 | 8.1 | . | . | 2.0
NC(=O)c1cccc(-c2noc(-c3ccccc3F)n2)c1 | -1.0 | 86.7* | -203.0 | 1.7 | 1.1
CO[C@@H](CN(C)S(=O)(=O)c1ccc(F)cc1)[C@H](C)CN(Cc1ccccc1Cl)[C@H](C)CO | . | 11.2 | . | . | -0.5
C[C@@H]1CN([C@H](C)CO)C(=O)c2cc(-c3ccccc3F)cnc2O[C@@H]1CN(C)C(=O)C1CC1 | . | -5.6 | 9.0[16.7 µM] | . | 2.5
Cc1cc(C)nc(N(C#N)Cc2cccc(Cl)c2)n1 | -6.4 | 6.2 | 8.2 | 1.5 | 10.5*
O=C(CCCN1C(=O)/C(=C/c2ccccc2Cl)SC1=S)NNC(=O)c1ccccc1Cl | 12.2 | 65.6* | 49.3 | -12.8 | .
C[C@H](CO)N1C[C@H](C)[C@@H](CN(C)C(=O)Cc2ccccc2)OCCCC[C@H](C)Oc2ccc(NC(=O)Nc3ccc(C(F)(F)F)cc3)cc2C1=O | 87.0* | 10.7 | 29.5[16.7 µM] | . | 5.0
Cc1ccc(NCCN(C)C)c2c(=O)c3cc(O)ccc3sc12 | -13.1 | 52.1* | -67.5 | -3.6 | 0.7
C[C@@H]1CN([C@@H](C)CO)C(=O)c2cc(NS(=O)(=O)c3ccc(F)cc3)ccc2O[C@@H](C)CCCCO[C@H]1CN(C)Cc1ccc(C(=O)O)cc1 | -0.9 | -0.9 | -4.0[16.7 µM] | . | 2.4
COc1ccc2c3c([nH]c2c1)[C@H](CO)N(C(=O)c1ccccc1)CC31CN(Cc2cccnc2)C1 | . | 12.9 | 3.1[16.7 µM] | . | -2.7
CC(=O)c1c(C)[nH]c(C(=O)OCC(=O)Nc2ccc(Cl)c(S(=O)(=O)N(C)C)c2)c1C | 33.4 | 16.3 | 78.8* | -2.3 | -2.1
C[C@H](CO)N1C[C@H](C)[C@@H](CN(C)C(=O)c2ccc3c(c2)OCO3)Oc2cc(-c3ccccc3)ccc2S1(=O)=O | -6.0 | -14.6 | 15.4[16.7 µM] | . | -0.2
C[C@@H]1CCCCO[C@H](CN(C)Cc2ccc3c(c2)OCO3)[C@H](C)CN([C@H](C)CO)C(=O)c2cc(NC(=O)Nc3cccc4ccccc34)ccc2O1 | 7.5 | 7.7 | 3.2[16.7 µM] | . | -3.3
CCC(=O)N1[C@@H]2c3cccc(=O)n3C[C@@H]2[C@@H](CO)[C@@H]1C(=O)NC1CCCCC1 | . | 8.2 | . | . | 1.0
CO[C@@H]1CN(C)C(=O)c2ccc(NC(=O)c3cc(C)on3)cc2OC[C@H](C)NC[C@@H]1C | . | -1.5 | . | . | 0.5
CN(C)C(=O)c1cccc(-c2ccc(C3[C@@H]4CN(C(=O)c5cnccn5)C[C@H]3N4)cc2)c1 (some centres undefined) | -15.1 | -1.5 | . | . | -1.3
CC(C)(C)[Si](C)(C)OC[C@@H]1[C@H]2c3ccccc3O[C@]1(C)NC(=S)N2C(=O)c1ccccc1 | 95.2* | 9.5 | 14.2[16.7 µM] | . | 2.2
Nc1ccn(C2OC(CO)C(O)C2F)c(=O)n1 (centres undefined) | 0.8 | -13.8 | 75.1* | . | -0.5
C[C@H]1CCCCO[C@@H](CN(C)C(=O)Nc2ccc(C(F)(F)F)cc2)[C@@H](C)CN([C@@H](C)CO)C(=O)c2cc(NS(=O)(=O)c3ccccc3)ccc2O1 | 52.8 | 7.1 | 63.6*[16.7 µM] | . | -4.6
COc1ccc(S(=O)(=O)Nc2ccc3c(c2)CC(=O)N([C@@H](C)CO)C[C@@H](C)[C@H](CN(C)C(=O)Nc2cccc4ccccc24)O3)cc1 | . | -4.2 | . | . | 0.8
CCC(=O)NC[C@@H]1[C@@H](c2ccccc2)[C@H](CO)N1C(=O)C1CCC1 | 21.8 | 9.9 | . | . | -1.2
C[C@H](CO)N1C[C@H](C)[C@@H](CN(C)Cc2ccc(Oc3ccccc3)cc2)Oc2ccc(NC(=O)CCC(F)(F)F)cc2CC1=O | 23.2 | 11.3 | -5.0[16.7 µM] | . | -2.0
COc1ccccc1C(=O)N(CCC1CCCN1C)c1nc2ccccc2s1 (centres undefined) | -104.0 | 61.4* | -97.1 | -12.2 | 1.8
O=C(CCc1nc(-c2ccccc2F)no1)Nc1cccnc1 | -11.4 | . | 58.9* | 2.0 | 0.3
CSCCC(NS(=O)(=O)c1ccc2c(c1)oc(=O)n2C)C(=O)NC1CCN(Cc2ccccc2)CC1 (centres undefined) | 12.2 | 6.5 | -1.7 | -1.6 | -1.6
